# From PubChem
# The entries come from a sample that favours hits as a whole.
# Menin-MLL FL inh – qHTS Assay for Inhibitors Targeting the Menin-MLL Interaction in MLL Related Leukemias: Competition With Fluorescein Labeled MLL-derived Peptide; FP activity change, % at 61.4 µM; 290,000 tested, under 10 active; Fluorescence polarization, fluorescein-MLL peptide displacement from menin; active = well fitted curve in the direction sought with a large enough effect in the polarisation, not every such curve was filed as active; inconclusive = small, poorly fitted or top-dose-only effect, or effect the other way, or a change in a side signal; inactive = no such curve, though single readings can be large or run the other way; the % refers to the polarisation
# Menin MLL FP TR – qHTS Assay for Inhibitors Targeting the Menin-MLL Interaction in MLL Related Leukemias: Competition With Texas Red Labeled MLL-derived Mutant Peptide; O00255; Menin + Texas Red MLL mutant peptide, fluorescence polarization; Potency, µM (top dose mostly 61.6 µM), hits mostly inhibitors; 270,000 compounds, 0.23% hits; active = well fitted inhibition curve with a large enough effect in the polarisation, with a control signal flat, not every such curve was filed as active; inconclusive = small, poorly fitted or top-dose-only effect, or effect the other way, or a change in a side signal; inactive = no such curve, though single readings can be large or run the other way; the % refers to the polarisation
# Target sequence (O00255 whole entry, looked up): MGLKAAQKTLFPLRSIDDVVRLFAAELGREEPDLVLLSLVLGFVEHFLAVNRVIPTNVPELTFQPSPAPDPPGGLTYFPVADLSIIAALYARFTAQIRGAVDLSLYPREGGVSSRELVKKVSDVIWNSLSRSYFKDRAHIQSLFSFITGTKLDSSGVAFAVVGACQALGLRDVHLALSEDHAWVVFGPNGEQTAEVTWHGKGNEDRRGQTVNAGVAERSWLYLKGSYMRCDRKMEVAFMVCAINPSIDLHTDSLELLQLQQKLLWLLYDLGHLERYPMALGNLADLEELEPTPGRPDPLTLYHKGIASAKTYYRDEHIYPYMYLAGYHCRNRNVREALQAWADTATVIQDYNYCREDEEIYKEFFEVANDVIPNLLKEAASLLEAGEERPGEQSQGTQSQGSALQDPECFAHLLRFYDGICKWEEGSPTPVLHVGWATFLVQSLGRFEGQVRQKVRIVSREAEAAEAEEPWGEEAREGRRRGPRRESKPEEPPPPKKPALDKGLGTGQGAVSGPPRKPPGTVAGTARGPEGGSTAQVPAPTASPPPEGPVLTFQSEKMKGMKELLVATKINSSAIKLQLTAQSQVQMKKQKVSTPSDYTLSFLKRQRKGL
# CXXC DNA block – qHTS Fluorescence Polarization Assay for Inhibitors of MLL CXXC domain - DNA interaction | Potency, µM (highest dose often 115 µM), most hits filed as inhibitors | AID 2662, 2010 | Histone-lysine N-methyltransferase 2A (Homo sapiens), Q03164 | MLL-CXXC / FITC-HOXA9 DNA fluorescence polarization | 290,000 compounds, 0.037% hits; active = well fitted inhibition curve with a large enough effect in the polarisation, with a control signal flat, not every such curve was filed as active; inconclusive = small, poorly fitted or top-dose-only effect, or effect the other way, or a change in a side signal; inactive = no such curve, though single readings can be large or run the other way; the % refers to the polarisation
#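 Fluorescence polarization: 7 uM MLL-CXXC (stock) preincubated 5 min with compounds, then 50 nM fluorescein-HOX-A9 DNA (stock) added; 30 min ambient. Buffer 50 mM Tris-HCl pH 7.5, 50 mM NaCl, 1 mM DTT, 0.05% BSA.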
# Hits are given with their value; – = inactive; ? = inconclusive; · = no result given.
SMILES,Menin-MLL FL inh,Menin MLL FP TR,CXXC DNA block
CCOc1ccc2noc3c2c1C(=O)c1ccccc1-3,?,8.9µM,?
O=C([O-])[C@@H]1[O][Sb+]([O][Sb+]2[O][C@H]([C@H](O)CO)[C@H](O)[C@H](C(=O)[O-])[O]2)[O][C@H]([C@H](O)CO)[C@@H]1O,–,–,·
CCCCCCn1cc(C(=O)O)c(=O)c2ccccc21,–,–,–
CC[C@H](C)C(N)C(=O)O (stereo partly specified),–,–,·
CCC[C@@H]1NC(=O)[C@@H](NC(C)=O)CSSC[C@@H](C(N)=O)NC(=O)CNC(=O)[C@H](Cc2c[nH]c3ccccc23)NC(=O)[C@H](CCCN=C(N)N)NC(=O)[C@H](Cc2ccc3ccccc3c2)NC(=O)[C@H](Cc2cnc[nH]2)NC(=O)[C@H](CCCN=C(N)N)NC1=O,–,–,·
O=C(/C=C/c1ccc(O)cc1)OC[C@H]1O[C@@H](Oc2c(-c3ccc(O)cc3)oc3cc(O)cc(O)c3c2=O)[C@H](O)[C@@H](O)[C@@H]1O,–,–,·
CCOc1ccc2nc(SCC(=O)Nc3ccc(S(=O)(=O)N4CCCC4)cc3)c(C)cc2c1,–,·,–
CCCCCC(CC)COC(=O)CC(C(=O)OCC(CC)CCCC)S(=O)(=O)O (stereo unspecified),–,–,·
COCCCNC(=O)/C(C#N)=C/c1c(N2CCN(C)CC2)nc2c(C)cccn2c1=O,–,–,–
CCN(CC)c1ccc(N=Cc2ccc([N+](=O)[O-])o2)cc1,–,?,–
CCn1cc(C(=O)NCCc2ccc(OC)c(OC)c2)c(=O)c2cc(S(=O)(=O)N3CCOCC3)ccc21,–,16µM,–
COc1ccc(/C=N/Nc2cc(C)nc3ccc(OC)cc23)c(OC)c1,–,13µM,?
CN(C)/[N+]([O-])=N/Oc1cc(ON=[N+]([O-])N2CCN(c3ncccn3)CC2)c([N+](=O)[O-])cc1[N+](=O)[O-],–,?,·
COc1ccc(Cl)cc1NC(=O)Cn1c(=O)oc2ccccc21,–,?,–
N#CC1(C#N)COC23CCCCC2C1(C#N)C(=N)O3 (stereo unspecified),?,28µM,–
CCOP(=O)(OCC)c1nc(-c2ccccc2)oc1N1CCCCC1,–,32µM,–
CCN(CC)c1ccc(N=Cc2ccccc2[N+](=O)[O-])cc1,–,18µM,–
CCCOC(=O)N1CCN(/[N+]([O-])=N/Oc2ccc([N+](=O)[O-])cc2[N+](=O)[O-])CC1,–,–,·
COc1cc(C(=O)O[C@@H]2CC3CC[C@]2(C)C3(C)C)ccc1O,–,–,·
COc1ccc(CCNC(=O)c2cn(C)c3ccc(S(=O)(=O)N4CCOCC4)cc3c2=O)cc1OC,·,·,–
C[C@H]1C(=O)N(S(=O)(=O)c2ccccc2[N+](=O)[O-])[C@H]1c1ccc(-c2ccccc2)cc1,–,?,·
CCCN1CCC(=O)N(C(CSc2ccc(Br)cc2)CC(C)C)CC1 (stereo unspecified),–,?,·
CC(C)C[C@H](NC(=O)[C@H](Cc1ccccc1)NC(=O)CNC(=O)[C@H](CCC(=O)O)NC(=O)[C@H](CCCNC(=N)N)NC(=O)[C@H](C)NC(=O)[C@H](C)NC(=O)[C@@H](N)CC(=O)O)C(=O)N[C@@H](CC(=O)O)C(=O)N[C@H](C(=O)N[C@@H](CC(C)C)C(=O)N[C@H](C(=O)N[C@H](C(=O)N[C@@H](CC(C)C)C(=O)N[C@@H](Cc1cnc[nH]1)C(=O)N[C@@H](CCCNC(=N)N)C(=O)N[C@@H](C)C(=O)NCC(=O)N[C@@H](C)C(=O)N[C@@H](CCCNC(=N)N)C(=O)O)C(C)C)C(C)C)[C@@H](C)O,–,–,·
CC[C@H](C)[C@H](NC(=O)[C@H](CO)NC(=O)[C@H](C)NC(=O)[C@H](C)NC(=O)[C@H](CCC(N)=O)NC(=O)[C@H](CCCCN)NC(=O)[C@H](CCCN=C(N)N)NC(=O)[C@@H](N)CS)C(=O)N[C@@H](CCCCN)C(=O)N[C@H](C(=O)N[C@@H](C)C(=O)N[C@H](C(=O)N[C@@H](CO)C(=O)O)C(C)C)C(C)C,–,–,·
Cc1ccsc1C1NC(=O)c2c(sc3c2CCN(C)C3)N1 (stereo unspecified),?,–,–
SMILES,Menin-MLL FL inh,Menin MLL FP TR,CXXC DNA block
COc1ccccc1/C=N/Nc1cc(C)nc2ccc(C)cc12,–,–,–
NC(=O)SCC(=O)Nc1ccc(Cl)cc1,–,–,–
c1ccc2c(c1)OCCOCCOCCOCCO2,–,–,·
CC(CC(C)(C)C)CP(=O)(O)CC(C)CC(C)(C)C (stereo unspecified),–,–,·
COc1ccc2nc(SCC(=O)Nc3ccc(S(=O)(=O)N4CCCC4)cc3)c(C#N)cc2c1,–,16µM,–
O=C(Cn1c(=O)oc2ccccc21)Nc1ccc(Cl)cc1Cl,–,32µM,–
NC(=O)SCC(=O)Nc1cccc(Cl)c1,–,22µM,–
COc1cc2c(cc1O)CCN[C@@]21CS[C@H]2c3c(OC(C)=O)c(C)c4c(c3C(COC1=O)N1C2C2c3c(cc(C)c(OC)c3O)CC([C@@H]1O)N2C)OCO4 (stereo partly specified),–,–,–
Cc1c2c(c(O)c3c(O)cccc13)C(=O)O[C@H]2C1C(N(C)C)C(O)=C(C(N)=O)C(=O)[C@H]1O (stereo partly specified),–,?,·
CCCCCCCCCCCCCCCCn1cc[n+](Cc2ccccc2)c1C,–,22µM,·
CCOP(=O)(OCC)c1nc(-c2cccc3ccccc23)oc1N1CCCCC1,–,–,–
Cc1c2cnn(CC(=O)Nc3c(F)c(F)cc(F)c3F)c(=O)c2c(C)n1Cc1ccccc1F,?,13µM,–
CCCCCCCCCCN1CCOCCOCCN(CCCCCCCCCC)CCOCCOCC1,–,–,·
COCCCNC(=O)/C(C#N)=C/c1c(N2CCN(c3ccc(OC)cc3)CC2)nc2c(C)cccn2c1=O,–,28µM,–
N#CC12COC3(CCCCC3C1(C#N)C#N)OC2=N (stereo unspecified),?,·,–
O=C1c2ccccc2-c2onc3c(Oc4ccccc4)cc(O)c1c23,–,·,–
CNC(=O)Cn1ncc2c(C)n(Cc3ccc(C)cc3)c(C)c2c1=O,–,–,–
CN1CCc2c(sc3c2C(=O)NC(c2cccs2)N3)C1 (stereo unspecified),?,28µM,–
CC(C)C[C@H](NC(=O)[C@H](Cc1ccccc1)NC(=O)[C@H](Cc1ccccc1)NC(=O)[C@@H](N)CO)C(=O)N[C@@H](CCCN=C(N)N)C(=O)N[C@@H](CC(N)=O)C(=O)O,–,–,·
